The values below come from PubChem BioAssay (NCATS).

Results filed as inconclusive are left out. A number with no mark means an inactive call. The source made the active and inactive calls. Calls follow the shape of the dose curve; as a rule, active = well fitted cell-killing curve with a large enough effect; inconclusive = small, poorly fitted or top-dose-only effect; inactive = no such curve, though single readings can be large or run the other way.
Potency is read from the fitted curve at half-maximal effect.

The assay in a line: qHTS of pediatric cancer cell lines to identify multiple opportunities for drug repurposing: Confirmatory screen for SK-N-MC cells (AID 1347111).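 Also: cells exposed to compound for 48 h before the readout; nearly all actives have a fitted effect of over 70% in size.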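 As to activity change, negative = cytotoxic: plate controls were DMSO for no effect and bortezomib for full effect.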 To be noted: SK-N-MC cell viability; series mostly up to 45.9 µM; activity change, negative = cytotoxic: at the top concentration. Put shortly:
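Metabolically active cells were quantified by ATP-dependent luminescence (CellTiter-Glo, 15 min at room temperature) following 48 h treatment. Cells had been plated at 500-1,000 per well and settled for 5 h beforehand.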
As to `Cn1cc(-c2cnn3c(N)c(Br)c([C@H]4CCCNC4)nc23)cn1`, the Potency is 0.827 µM (active).
Consider `N#Cc1c(C2CCNCC2)cc(-c2c(O)cccc2OCC2CC2)nc1N`, for which the “activity change, negative = cytotoxic” value is 5.01%.
Take `C=CC(=O)N1CCc2ccc(-n3c(=O)ccc4cnc5ccc(-c6cnn(C)c6)cc5c43)cc21`: the Potency is 5.22 µM (active).
In the case of `CCc1cc(C(C)=NOCc2ccc(C3CCCCC3)c(C(F)(F)F)c2)ccc1CN1CC(C(=O)O)C1`, the Potency is 8.27 µM (active).
On to `CCN(CC)Cc1ccc2cc(COC(=O)Nc3ccc(C(=O)NO)cc3)ccc2c1`, for which the “activity change, negative = cytotoxic” value was -5.57%.
For `O=C(O)c1ccc(Nc2ncc3c(n2)-c2ccc(Cl)cc2C(c2c(F)cccc2F)=NC3)cc1`, the Potency was 4.14 µM (active).
Regarding `COc1cc(C[C@@H](CO)[C@H](CO)Cc2ccc(O)c(OC)c2)ccc1O`, the Potency was 8.27 µM (active).
Same read-out and setting: for `Nc1ncn([C@@H]2O[C@H](CO)[C@@H](O)[C@@H]2O)c(=O)n1` the value was 16.5 µM (active).
